# KCNQ2 inh – inhibitors of rat KCNQ2 potassium channel. AID 2156. actives 1.1% (n = 310,000). CHO-K1 KCNQ2, FluxOR thallium flux, 20 min; active compounds read low. B-score at 10 µM. O88943;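 active means fluorescence ratio B-score at most minus 3 library SDs, with starting brightness B-score within 2 library SDs, cut at about -5.5 in these data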
# KCNQ2 enhance – KCNQ2 (rat) channel potentiation; O88943; CHO-K1 KCNQ2, FluxOR thallium flux fluorescence; active compounds read high; B-score at 10 µM; actives 0.54% (n = 310,000); AID 2239;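 active means fluorescence ratio B-score at least 3 SD of library B-scores, with initial fluorescence B-score within 3 of them, cut at about 5.3 in these data; same plate scores as AID 2156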;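 further: B-score of peak minus minimum over baseline fluorescence ratio after K+ and Tl+ stimulus; positive B-score means potentiation of KCNQ2 with more thallium influx and brighter signal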
# Kir21 confirm – confirmation of mouse Kir2.1 potassium channel inhibitors; shares compounds with KCNQ2 enhance; Kir2.1-expressing cells, FluxOR thallium flux fluorescence; active compounds read low; actives 41% (n = 2,300); Tl flux remaining, % of negative control (active compounds read low), % at 10 µM;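 active means Primary-screen hit whose thallium flux fell at least 3 control SD below untreated wells in both duplicates, with normal baseline fluorescence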;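 further: 0% = blank wells without stimulus and 100% = stimulated no-compound controls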
# HEK293 ctr – parental HEK293 activity in Kir2.1 inhibitor counter-screen; shares compounds with KCNQ2 enhance; parental HEK293 cells, FluxOR thallium flux fluorescence; 0% = unstimulated blank wells; FluxOR signal as % of negative control (100 = no effect), % at 10 µM; actives 19% (n = 2,300); AID 2105;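 active means dye signal at least 3 control SD above or below untreated wells in both duplicates, raw fluorescence within 3, either direction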;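 further: percent is based on the flux ratio of peak minus minimum fluorescence over baseline F0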
# CHO-K1 Tl ctr – counter-screen for KCNQ2 potentiators: effect in parental CHO-K1 cells | shares compounds with KCNQ2 enhance | FluxOR thallium flux fluorescence; zero = vehicle mean+3SD, 100% = vehicle-minus-blank window | activity increase over 3SD of controls, % at 10 µM | actives 43% (n = 1,200);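 active means signal rise of at least 3 SD above the untreated control mean, in both duplicate wells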;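 further: counter screen of KCNQ2 potentiator hits so any rise reflects channel-independent effects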
# KCNQ1 sel pot – tests whether KCNQ2 potentiators also act on human KCNQ1. shares compounds with KCNQ2 enhance. CHO KCNQ1 stable, FluxOR thallium flux fluorescence; beyond 3SD, as % of vehicle-control signal. activation over 3SD threshold, % at 10 µM. actives 28% (n = 1,200). AID 2283;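 active means fluorescence ratio rise of at least 3 SD of vehicle wells above their mean, in both replicate wells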;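 further: 0% = vehicle mean plus 3 SD and 100% = vehicle minus unstimulated blank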
# Target sequence (P51787 whole entry, looked up): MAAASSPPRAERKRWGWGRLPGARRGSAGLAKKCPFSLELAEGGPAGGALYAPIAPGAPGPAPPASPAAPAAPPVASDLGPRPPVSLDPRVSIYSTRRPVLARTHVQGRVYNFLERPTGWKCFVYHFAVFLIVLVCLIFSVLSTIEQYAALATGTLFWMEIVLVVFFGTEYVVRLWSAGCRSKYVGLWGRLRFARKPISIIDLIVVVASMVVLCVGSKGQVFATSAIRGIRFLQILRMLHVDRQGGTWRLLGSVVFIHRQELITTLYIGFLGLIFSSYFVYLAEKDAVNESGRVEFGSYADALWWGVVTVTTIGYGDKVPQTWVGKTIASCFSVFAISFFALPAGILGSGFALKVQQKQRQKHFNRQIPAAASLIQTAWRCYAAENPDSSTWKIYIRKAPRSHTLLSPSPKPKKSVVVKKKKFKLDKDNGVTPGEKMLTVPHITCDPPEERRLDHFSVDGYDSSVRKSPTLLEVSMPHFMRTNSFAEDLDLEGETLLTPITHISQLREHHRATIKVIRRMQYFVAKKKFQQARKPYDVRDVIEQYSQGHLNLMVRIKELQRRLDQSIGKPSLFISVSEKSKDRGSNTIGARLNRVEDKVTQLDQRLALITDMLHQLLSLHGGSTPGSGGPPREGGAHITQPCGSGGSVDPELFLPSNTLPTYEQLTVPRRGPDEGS
# KCNQ2 pot confirm – confirmation of rat KCNQ2 potassium channel potentiators; shares compounds with KCNQ2 enhance; CHO-KCNQ2 cells, FluxOR thallium flux fluorescence; potentiation, less the hit threshold, % at 10 µM; actives 68% (n = 1,200); AID 2287;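 active means fluorescence ratio rising 3 SD or more over the vehicle control mean in both replicates, plus primary screen hit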;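 further: peak minus minimum thallium fluorescence divided by baseline after K/Tl stimulus; 0% = vehicle mean plus 3 SD and 100% = vehicle minus unstimulated blank difference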
# Kir2-1 sel – selectivity of KCNQ2 potentiators: effect on mouse Kir2.1; shares compounds with KCNQ2 enhance; HEK293 Kir2.1, FluxOR thallium flux fluorescence; activity over 3SD threshold, % at 10 µM; actives 2% (n = 1,200); AID 2345;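 active means fluorescence ratio rise of at least 3 SD above the vehicle-control mean, seen in both replicates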;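 further: 0% = vehicle mean plus 3 SD and 100% = vehicle minus no-stimulus blank window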
# KCNQ2 W236L MoA – rat KCNQ2 W236L mutant potentiation by KCNQ2 potentiators. shares compounds with KCNQ2 enhance. CHO KCNQ2-W236L, automated patch clamp current. current increase over 3SD of negative controls (%), active compounds read high, % at 25 µM. actives 10% (n = 940). AID 2558;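 active means current increase at least 3 SD of the untreated controls above them in both duplicate recordings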
# An asterisk follows results filed as active; i = inactive; x = not tested or not shown. An excerpt weighted towards active compounds, which were near 1.6% of everything screened.
SMILES,KCNQ2 inh,KCNQ2 enhance,Kir21 confirm,HEK293 ctr,others
CCN(CC)C(=S)NC(=O)c1ccc(Cl)cc1Cl,i,4.2,x,x,
COc1ccc(-c2cc(C(=O)Nc3cc(C)on3)c3ccccc3n2)c(OC)c1,i,x,x,x,
CC(C)(C)c1cc(-c2n[nH]c(=S)n2-c2ccccc2F)n[nH]1,i,5.3*,i,154%*,CHO-K1 Tl ctr=-5;KCNQ1 sel pot=-39;KCNQ2 pot confirm=44*;Kir2-1 sel=-36;KCNQ2 W236L MoA=20%*
O=C(CC(Cc1ccccc1)c1ccco1)NC1CCCCC1 (configuration not stated),i,x,x,x,
COc1ccccc1CCNCc1ccc(OC)c(OCc2ccccc2)c1,i,x,i,i,
CN(C(=O)CSc1nnc(CNC(=O)c2ccccc2)o1)c1ccccc1,i,x,x,x,
Cc1ccc(-n2ncc3c2CC(C)(C)CC3NC(=O)c2ccccn2)cc1 (configuration not stated),i,x,x,x,
Cc1c(C(=O)NC2CCN(Cc3ccccc3)C2)oc2ccc(Br)cc12 (configuration not stated),i,x,60%*,i,
CN(C)c1nc(NCc2ccccc2)nc(SCC(=O)Nc2ccccc2)n1,i,0.48,x,x,
CC(=O)Cn1nnc2sc(-c3ccccc3)cc2c1=O,i,0.75,x,x,
COc1cccc(OC)c1C(=O)Nc1ccc(N2CCCC2)cc1,i,0.05,i,i,
COCC(C)NC(=O)c1cc2c(ccc3ccccc32)oc1=O (configuration not stated),i,0.13,x,x,
CN(C)CC1CCCCC1C1(O)c2ccccc2CSc2sccc21 (configuration not stated),i,1.5,69%*,i,
Cc1cc(C)c2ccc(NN)nc2c1O,i,x,x,x,
Cc1ccc(C(=O)N/C(=C\c2ccc(-c3cccc([N+](=O)[O-])c3)o2)C(=O)NCCCN(C)C)cc1,i,1.7,x,x,
CCCc1cc(-c2n[nH]c(=S)n2CC)cs1,i,0.01,x,x,
COc1ccccc1N1CCN(C(=O)CSc2nc(-c3ccco3)cc(C(F)(F)F)n2)CC1,i,12*,i,i,CHO-K1 Tl ctr=16*;KCNQ1 sel pot=13*;KCNQ2 pot confirm=11*;Kir2-1 sel=-27;KCNQ2 W236L MoA=i
O=C(Cc1ccc(Cl)c(Cl)c1)NC1CCCCCC1,i,7.2*,i,i,CHO-K1 Tl ctr=-1;KCNQ1 sel pot=0.5*;KCNQ2 pot confirm=0.8*;Kir2-1 sel=-33;KCNQ2 W236L MoA=i
CC(C)=CCc1c(O)c(CC=C(C)C)c2c(c1O)C(=O)CC(c1ccc(O)cc1)O2 (configuration not stated),i,x,x,x,
COc1ccccc1NC(=O)CC(=O)c1cccc([N+](=O)[O-])c1,i,0.17,x,x,
CC1CCCN(CCOCCOc2ccc(Br)cc2Cl)C1 (configuration not stated),i,x,x,x,
CS(=O)(=O)N1CCN(c2ccc(NC(=S)NC(=O)c3cccs3)cc2)CC1,i,x,x,x,
COC(=O)c1cccc(OCC(O)Cn2ccnc2)c1 (configuration not stated),i,x,x,x,
CC(C)(C)C(=O)C1=C(O)C(=O)N(c2ccccc2)C1c1ccccc1 (configuration not stated),i,x,x,x,
Cc1ccc(-c2cc(C(=O)NCCCn3ccnc3)c3ccccc3n2)s1,i,x,x,x,
SMILES,KCNQ2 inh,KCNQ2 enhance,Kir21 confirm,HEK293 ctr,others
CCCn1c(N)c(C(=O)CN2CCc3ccccc3C2)c(=O)n(C)c1=O,i,x,x,x,
CC(=O)N1CCc2cc(N=NC3=C(O)CC(C)(C)CC3=O)ccc21,i,2.6,x,x,
COc1ccc(Cc2noc(CN3CCN(Cc4cccc(Cl)c4)CC3)n2)cc1OC,i,7.2*,i,i,CHO-K1 Tl ctr=43*;KCNQ1 sel pot=-16;KCNQ2 pot confirm=-26;Kir2-1 sel=-14
CCOC(=O)C1CCN(C(=O)C2CCN(S(=O)(=O)c3cc(Cl)ccc3OCC)CC2)CC1,i,x,x,x,
CCc1nnc(NC(=O)c2nc(S(=O)(=O)Cc3ccc(C)cc3)ncc2Cl)s1,i,15*,x,x,CHO-K1 Tl ctr=-22;KCNQ1 sel pot=-16;KCNQ2 pot confirm=63*;Kir2-1 sel=-53;KCNQ2 W236L MoA=26%*
CCN(c1ccc(OC)cc1)S(=O)(=O)c1ccc2c(c1)CC(C)N2C(=O)C1CC1 (configuration not stated),i,x,x,x,
Fc1cccc2sc(Nc3nnc(-c4ccco4)o3)nc12,i,16*,i,310%*,CHO-K1 Tl ctr=130*;KCNQ1 sel pot=-2;KCNQ2 pot confirm=45*;Kir2-1 sel=-35;KCNQ2 W236L MoA=i
CCN(c1ccccc1)S(=O)(=O)c1ccc(C(C(=O)OC)C(=O)OC)c([N+](=O)[O-])c1,i,x,x,x,
CC/C(=N\NC(=O)c1ccc2c(c1)OCO2)C12CC3CC(CC(C3)C1)C2,i,x,x,x,
CC(=O)N1CCC2(CC1)CC(=O)c1cc(OCC(=O)N3CCOCC3)ccc1O2,i,0.78,x,x,
O=C(CC1CC2CCC1C2)NCCc1ccc(Cl)cc1 (configuration not stated),i,5.9*,x,x,CHO-K1 Tl ctr=0;KCNQ1 sel pot=-17;KCNQ2 pot confirm=0.8*;Kir2-1 sel=-75;KCNQ2 W236L MoA=i
CCN1CCN(S(=O)(=O)c2ccc(-c3cc(C)no3)s2)CC1,i,0.1,x,x,
O=C(NN1C(=O)C2C(c3ccccc3)C=CC(c3ccccc3)C2C1=O)c1ccncc1 (configuration not stated),i,6.5*,i,i,CHO-K1 Tl ctr=-1;KCNQ1 sel pot=-7;KCNQ2 pot confirm=72*;Kir2-1 sel=-41;KCNQ2 W236L MoA=i
CC(=O)N/N=C/c1cc(C(C)(C)C)cc(/C=N/NC(C)=O)c1O,i,x,x,x,
CCCCN(CC(=O)NCCOC)C(=O)Cn1nnc2ccccc21,i,0.15,x,x,
CCOCC(=O)Nc1c(C(=O)N2CCN(c3ncccn3)CC2)oc2ccccc12,i,0.31,x,x,
CCN(CC)S(=O)(=O)c1ccc2c(c1)N(CC(=O)Nc1cccnc1Cl)C(=O)CO2,i,0.98,x,x,
O=C(Cn1ccc(C(F)(F)F)n1)N=Nc1c(O)[nH]c2ccccc12,i,x,x,x,
Cc1ccc(SC[C@H](C)CN2CC[C@H](NC(=O)OCc3ccccc3)CCC2=O)cc1,i,x,x,x,
CCOC(=O)CNC(=O)N(CCOC)CC1CCCN(C2Cc3ccccc3C2)C1 (configuration not stated),i,0.66,x,x,
Cc1cc(NC(=O)CSc2nc(CC(C)(C)C)nc3c2c(=O)n(C)c(=O)n3C)no1,i,x,i,i,
CCC1CCCCN1C(=O)Cn1c(=O)n(CCCC(=O)NCc2ccco2)c(=O)c2sccc21 (configuration not stated),i,x,x,x,
Cc1ccc(SCc2c(C#N)c3ccccc3n2C)cc1,i,x,i,i,
Cc1nnc(N(C)C(=O)c2ccc3c(c2)OCO3)s1,i,0.5,x,x,
CSC1=C(C#N)C(CC(C)C)C(C(C)=O)=C(C)N1 (configuration not stated),i,1.2,72%*,i,
COc1cccc(CNCc2cccnc2)c1OCc1ccccc1,i,x,x,x,

# Compound activity from PubChem BioAssay.
